Reference: PubChem BioAssay (NCI)
The panel holds about 83,000 compounds, 20% with a hit somewhere; the sample as a whole holds those more often.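 Growth was measured after 48 h exposure to one concentration of compound in 96-well plates. Values under 10 count as active.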 Values without a mark were called inactive. The source made the active and inactive calls.

tested on: SW-620 colon; experiment: NCI-60 one-dose screen, 48 h (100 = growth as untreated, 0 = no growth, -100 = all killed); conditions: 10 µM unless noted

Structure (SMILES) | growth
CCOC(=O)c1sc(NS(=O)(=O)c2ccccc2)nc1C | 111%
Cc1nc(NC(=S)Nc2ccc(F)cc2)sc1C(=O)NNC(=S)Nc1ccc(F)cc1 | 86.7%
N#Cc1c(N)nc(Nc2nc3ccccc3[nH]2)nc1-c1ccc(Cl)cc1 | 117%
O=C(Nc1ccc(-n2cc(-c3ccncc3)c(-c3ccc(Cl)c(O)c3)n2)cc1)c1cc(C(F)(F)F)cc(C(F)(F)F)c1 | 81.4%
CC(=O)Nc1nc(C)c(C(=O)NN)s1 | 97.4%
CC(=O)Nc1nc(C)c(C(=O)NNS(=O)(=O)c2ccccc2)s1 | 106%
Cc1[nH]n(C(=S)Nc2nc3cc(Cl)c(F)cc3s2)c(=O)c1N=Nc1ccc(F)c(Cl)c1 | 102%
O=C(c1ccccc1)c1ccccc1-c1ccccc1 | 15.8%
COc1ccccc1C(=O)Nc1cccc(-c2cc(=O)c3c(OC)c(OC)c(OC)cc3o2)c1 | 63.4%
COc1cc2ncnc(-n3ncc4cc(NC(=O)Nc5ccc(Cl)c(C)c5)ccc43)c2cc1OC | 120%
COC(=O)/C=C/c1cc(O)c2oc(-c3ccc(O)c(O)c3)c(C(=O)OC)c2c1 | 14.8%
O=C(N/N=C\c1ccc(-c2ccc(Br)cc2)o1)c1cc2oc(-c3cccc(C(F)(F)F)c3)cc2[nH]1 | 118%
COc1cccc(NC(=O)NCCNc2nccc(-c3c(-c4ccc(F)cc4)nc4sccn34)n2)c1 | 101%
CC(=O)NNC(=O)c1sc(NC(C)=O)nc1C | 96.9%
Nc1nc(-c2cccc(Br)c2)cc(-c2cc3ccccc3oc2=O)n1 | 105%
COC(=O)C(Cc1cnc[nH]1)N1CC(=O)N2[C@@H](c3ccccc3)SC[C@H]2C1=O (some centres undefined) | 108%
NCCCOc1cc(Cl)ccc1NC(=O)c1cc2ccccc2cc1OCCCN | -92% (active)
COc1ccc2c(c1)cn1c3ccc(O)cc3[nH]c(=O)c21 | 8.4% (active)

Structure (SMILES) | growth
[N-]=[N+]=Nc1ncc(-c2ccc(C(F)(F)F)cc2)c(NC2CCCCCC2)n1 | 27.2% [100 µM]
CC(=O)N1CCN(CCNC(=O)n2cc(-c3ccncc3)c(-c3cc(O)cc(Cl)c3)n2)CC1 | 76.8%
Nc1nc2c(c3cnccc13)C(c1cccc(Br)c1)Cc1cnccc1-2 (centres undefined) | 25.9%
CC(=O)N1CCN(CCNC(=O)n2cc(-c3ccncc3)c(-c3ccc(O)c(Cl)c3)n2)CC1 | 130%
O=S(=O)(O)CCI | 102%
c1cc[c]([Bi]([c]2ccccc2)[c]2ccccc2)cc1 | 92.9%
COC(=O)[C@@H]1[C@H](O)[C@H](C)[C@H](O)[C@H](C)/C=C\C=C(C)C(=O)Nc2c(C)c(OC(C)=O)c3c(c2O)C(=O)C(C)=C2OCOC(=C23)C(C)=C[C@@](C)(O)[C@H](O)[C@@H](C)[C@H]1OC(C)=O | 117%
O=C1OC(c2ccc(-c3ccccc3)cc2)=C/C1=C/c1c2ccccc2cc2ccccc12 | 96.9%
O=c1[nH]c2cc(O)ccc2n2cc3c(F)cccc3c12 | 18.7%
CC(C)CCCCCOC(=O)c1ccccc1SSc1ccccc1C(=O)OCCCCCC(C)C | 101%
O=C(Nc1ccc(-n2cc(-c3ccncc3)c(-c3ccc(Cl)c(O)c3)n2)cc1)c1ccc(Cl)c(Cl)c1 | 11.2%
O=[N+]([O-])c1ccc(-c2ncc(-c3ccc(O)cc3O)[nH]2)cc1 | 106%
Cc1nc(NC(=O)NC2CCCCC2)sc1C(=O)NN | 106%
COc1ccc2cn3c4ccc(O)cc4[nH]c(=O)c3c2c1 | 11.3%
COc1ccc(C2CC(=O)c3c(O)cc(OC4OC(COC5OC(C)C(O)C(O)C5O)C(O)C(O)C4O)cc3O2)cc1O (centres undefined) | 113%
CCCCn1c(Cc2ccc(OC)cc2)nc2cc(OC)c(OC)cc2c1=O | 92.5%
CCC(C)C1NC(=O)C(CC(C)C)NC(=O)C(C)NC(=O)C(C(C)C)NC(=O)C(CCCCN)NC(=O)C(CC(C)C)NC(=O)C(C(C)C)NC(=O)[C@H](C)NC(=O)C(C(C)CC)NC(=O)C(CCCN=C(N)N)NC(=O)C(CCCCN)NC(=O)C(CCCN=C(N)N)NC(=O)C(CCCCN)NC(=O)C([C@H](C)CC)NC(=O)C(CCCCN)NC1=O (some centres undefined) | 19.6%
CC(C)(C)c1ccc(OCCOC(=O)CBr)cc1 | 86.2%

tested on: MCF7 breast; experiment: as above; conditions: 10 µM unless noted

Structure (SMILES) | growth
CCOC(=O)c1sc(NS(=O)(=O)c2ccccc2)nc1C | 96.2%
Cc1nc(NC(=S)Nc2ccc(F)cc2)sc1C(=O)NNC(=S)Nc1ccc(F)cc1 | 72.2%
N#Cc1c(N)nc(Nc2nc3ccccc3[nH]2)nc1-c1ccc(Cl)cc1 | 86.9%
O=C(Nc1ccc(-n2cc(-c3ccncc3)c(-c3ccc(Cl)c(O)c3)n2)cc1)c1cc(C(F)(F)F)cc(C(F)(F)F)c1 | 30.3%
CC(=O)Nc1nc(C)c(C(=O)NN)s1 | 99.1%
CC(=O)Nc1nc(C)c(C(=O)NNS(=O)(=O)c2ccccc2)s1 | 110%
Cc1[nH]n(C(=S)Nc2nc3cc(Cl)c(F)cc3s2)c(=O)c1N=Nc1ccc(F)c(Cl)c1 | 80.8%
COc1ccccc1C(=O)Nc1cccc(-c2cc(=O)c3c(OC)c(OC)c(OC)cc3o2)c1 | 53.4%
COc1cc2ncnc(-n3ncc4cc(NC(=O)Nc5ccc(Cl)c(C)c5)ccc43)c2cc1OC | 72.7%
COC(=O)/C=C/c1cc(O)c2oc(-c3ccc(O)c(O)c3)c(C(=O)OC)c2c1 | 9.36% (active)
O=C(N/N=C\c1ccc(-c2ccc(Br)cc2)o1)c1cc2oc(-c3cccc(C(F)(F)F)c3)cc2[nH]1 | 89.9%
COc1cccc(NC(=O)NCCNc2nccc(-c3c(-c4ccc(F)cc4)nc4sccn34)n2)c1 | 32%
CC(=O)NNC(=O)c1sc(NC(C)=O)nc1C | 87.4%
Nc1nc(-c2cccc(Br)c2)cc(-c2cc3ccccc3oc2=O)n1 | 57.6%
COC(=O)C(Cc1cnc[nH]1)N1CC(=O)N2[C@@H](c3ccccc3)SC[C@H]2C1=O (some centres undefined) | 106%
NCCCOc1cc(Cl)ccc1NC(=O)c1cc2ccccc2cc1OCCCN | -93.9% (active)
COc1ccc2c(c1)cn1c3ccc(O)cc3[nH]c(=O)c21 | -4.36% (active)
[N-]=[N+]=Nc1ncc(-c2ccc(C(F)(F)F)cc2)c(NC2CCCCCC2)n1 | 16.3% [100 µM]
CC(=O)N1CCN(CCNC(=O)n2cc(-c3ccncc3)c(-c3cc(O)cc(Cl)c3)n2)CC1 | 93.4%

Structure (SMILES) | growth
Nc1nc2c(c3cnccc13)C(c1cccc(Br)c1)Cc1cnccc1-2 (centres undefined) | 11.5%
CC(=O)N1CCN(CCNC(=O)n2cc(-c3ccncc3)c(-c3ccc(O)c(Cl)c3)n2)CC1 | 102%
O=S(=O)(O)CCI | 98.3%
c1cc[c]([Bi]([c]2ccccc2)[c]2ccccc2)cc1 | 97.5%
COC(=O)[C@@H]1[C@H](O)[C@H](C)[C@H](O)[C@H](C)/C=C\C=C(C)C(=O)Nc2c(C)c(OC(C)=O)c3c(c2O)C(=O)C(C)=C2OCOC(=C23)C(C)=C[C@@](C)(O)[C@H](O)[C@@H](C)[C@H]1OC(C)=O | 104%
O=C1OC(c2ccc(-c3ccccc3)cc2)=C/C1=C/c1c2ccccc2cc2ccccc12 | 83.9%
O=c1[nH]c2cc(O)ccc2n2cc3c(F)cccc3c12 | -3.3% (active)
OC(c1ccccc1)(c1ccccc1)C(F)(F)F | 104%
CC(C)CCCCCOC(=O)c1ccccc1SSc1ccccc1C(=O)OCCCCCC(C)C | 93.6%
CCN(CC)c1ccc2nc3ccc(N=Nc4ccc(O)cc4)cc3[n+](-c3ccccc3)c2c1 | -13.8% (active)
O=C(Nc1ccc(-n2cc(-c3ccncc3)c(-c3ccc(Cl)c(O)c3)n2)cc1)c1ccc(Cl)c(Cl)c1 | 27.9%
O=[N+]([O-])c1ccc(-c2ncc(-c3ccc(O)cc3O)[nH]2)cc1 | 90.3%
CCS(=O)(=O)N[C@@H]1O[C@H](COC(C)=O)C(OC(C)=O)[C@H](OC(C)=O)C1OC(C)=O (some centres undefined) | 103%
COc1ccc2cn3c4ccc(O)cc4[nH]c(=O)c3c2c1 | -5.85% (active)
COc1ccc(C2CC(=O)c3c(O)cc(OC4OC(COC5OC(C)C(O)C(O)C5O)C(O)C(O)C4O)cc3O2)cc1O (centres undefined) | 95.1%
CCCCn1c(Cc2ccc(OC)cc2)nc2cc(OC)c(OC)cc2c1=O | 81.3%
CCC(C)C1NC(=O)C(CC(C)C)NC(=O)C(C)NC(=O)C(C(C)C)NC(=O)C(CCCCN)NC(=O)C(CC(C)C)NC(=O)C(C(C)C)NC(=O)[C@H](C)NC(=O)C(C(C)CC)NC(=O)C(CCCN=C(N)N)NC(=O)C(CCCCN)NC(=O)C(CCCN=C(N)N)NC(=O)C(CCCCN)NC(=O)C([C@H](C)CC)NC(=O)C(CCCCN)NC1=O (some centres undefined) | 20.5%
COc1ccc2cc(C(C)C(=O)Nc3ccc(S(=O)(=O)Nc4cc(C)on4)cc3)ccc2c1 (centres undefined) | 102%
CC(C)(C)c1ccc(OCCOC(=O)CBr)cc1 | 98.3%
